The supplement of paper PMC6555819

system: PPARg DBDmut:RXRa IVT, anti-PPARg (DBD mutation: PPARg1 K132A/R137A, NR concentration 270 nM, RXRa partner concentration 90 nM); assay: PBM binding z-score (relative to random genomic background probes); higher = stronger binding; sequences stand for … in GC…GCGATTGACAGCGTAGAATGAAGG
How it was run: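 Antibodies against each partner of ligand-free nuclear receptor dimers (one per run) detected binding on custom Agilent 4×180K protein-binding microarrays after 1 h incubation. The double-stranded probes had 34-nt variable regions carrying direct-repeat seeds, single-nucleotide variants, half-site ablations and random human genomic background sequences. Binding z-scores, from regression-normalized fluorescence, use the random background probes as reference.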

Going from TCATATAGGTACATGCTAGGTGAAAGTCCGATCT to CGAACTAAGTCAAGGACAGTGAATCTCCGCACGC, the PBM binding z-score falls from 0.847 to -0.424.

First: AATACAGGGTCACTAGGCGAGAGTAGGTACGAAT
Second: CGTCCAAGGTCAAAGGTCAGAGAAGAGATGACGG
The PBM binding z-score of the first is higher: 1.72 for the first, 1.12 for the second.

Compared with TATAGTTGGTCAAAGGTCACACACTCGAAATGCG, TTACCAAGGTGAAAGGTTGTTGATGCACGCCTTG is lower in PBM binding z-score: 1.87 for the first, 0.253 for the second.

Going from ACTAGCAGGCCAAGTTTGGGTCGCTCAAACAAAG to CTCGAAAGGTCGTGCTCAGGTGAGTAGACCAAAC, the PBM binding z-score rises from -0.842 to 1.76.

Going from GGAACGAGGGCATTCTAGTTGATAGCATGGCGAT to CCAGACAGCTGAAAGGTAACTCAGTCTGGTACGC, the PBM binding z-score rises from -0.851 to -0.361.

First: CGAACTAGGTCATCCAGAACAGTGAATACATTGA
Second: TCTTGTAGATCAGCAGATTAAGAAAGCTGGCCAA
The PBM binding z-score of the first is higher: 6.73 for the first, -0.256 for the second.

First: ACTATTAGTTGACTTAGGGAAACCGATACGACGC
Second: CGAACTGGGTCATTGACAGGACAGTGAATAGTAA
The PBM binding z-score of the first is higher: 1.26 for the first, 1.06 for the second.

First: TCTCGGAGGACACCAAGGTCAGAGCTTTCCAGAG
Second: TCTTGTAGACCAATAGAGGTTAAGAAAGTGCGCT
The PBM binding z-score of the first is lower: -0.509 for the first, 0.86 for the second.

Compared with GCTAGTTGGTCAGTAAAAAGTCACACACCGGTCG, AGAACGAGGGCAGGCTGAGTTGATAGCAGAGTAG is higher in PBM binding z-score: 0.0294 for the first, 0.0574 for the second.

First: CCGAGGAGGTTATGGGGCATTCAGGCAACGGTGA
Second: CCTAGCAGGCCAATCTGGGTTACTCAAGGCTTGA
The PBM binding z-score of the first is higher: -0.326 for the first, -0.813 for the second.

Compared with ACTATTAGTTGACTTAGGGCAAGCGATACGACGC, CCTTACGGGGCACTGACAGGTTATAGCATTTGGA is lower in PBM binding z-score: 0.636 for the first, -0.296 for the second.

First: ATATGTAGGTTATAGGGTCATTCAGTTTGCGCAT
Second: ATCTCTAAGTAACAAGTTCAGTGAAAGAGAGGAC
The PBM binding z-score of the first is higher: 2.03 for the first, 0.885 for the second.

Compared with AGTGAAAGTTCATCTAGGTAACGTAAGATATGCT, TCTAGTAGATCAATAGAGGTTAAGAAAGTGCGCT is lower in PBM binding z-score: 1.8 for the first, -0.106 for the second.

Going from CCTACTGGGCCAAGGTTATTGATCAGTCAAAGCA to ATATGTAGGTTAATGGTCATTCAGGTTGGTTCGC, the PBM binding z-score rises from -0.243 to 4.17.

First: GATACAGGGTCAGCTAGAGGCCAGTGTATGGAAA
Second: TAGCCTAGGTCAGGTCGGGCCAGTATACGCTATA
The PBM binding z-score of the first is higher: 0.256 for the first, -0.681 for the second.

Compared with GCCTGTAGATCAAGGTTAAGAAAGACTAAGCTAA, CCTATTAGTTAACCATAAGGGCAACCGAAGCTCG is higher in PBM binding z-score: -0.514 for the first, 0.701 for the second.

First: TAGCCTAGGTCAGATCGGGCCAGAATACGCTATA
Second: CCTGCTAGGTCATGGTCAGATAATCTACAGTATG
The PBM binding z-score of the first is lower: -0.542 for the first, 0.574 for the second.

Compared with AGACTGAGGTTAAGATCAGGGAAACAGAATACAT, GGAACGAGGGCATTCGAGTTGGTAGCATGGCGAT is lower in PBM binding z-score: -0.0816 for the first, -0.924 for the second.

First: TTACCAAGATGAGCTGAGGTCGTTGATCCAACTC
Second: TCGGCTAGGTCAGTTGGTCAGCTAACGAGCTGCC
The PBM binding z-score of the first is higher: -0.000343 for the first, -0.718 for the second.

Work on TCTTGTAGATCAAGCCGGTTAAGAAAGCCTGAGT yielded a PBM binding z-score of -0.157.
